Data published in publication PMC5540273 (PLoS ONE, 2017).
Several values for one entry are separate records, joined by “and”; a condition that tells them apart may be missing. Equal values may be shown once. Read-outs that look alike come from different tables or passages of the source.

Assays:
TSSK3 = details: concentration: 1 μM, replicates: in singlicate, n = 1
TTK = details: concentration: 1 μM, replicates: in singlicate, n = 1
TXK = details: concentration: 1 μM, replicates: in singlicate, n = 1
[1] = system: TYK2(JH1domain-catalytic); details: concentration: 1 μM, replicates: in singlicate, n = 1
[2] = system: TYK2(JH2domain-pseudokinase); details: concentration: 1 μM, replicates: in singlicate, n = 1
TYRO3 = details: concentration: 1 μM, replicates: in singlicate, n = 1
ULK1 = details: concentration: 1 μM, replicates: in singlicate, n = 1
ULK2 = details: concentration: 1 μM, replicates: in singlicate, n = 1
ULK3 = details: concentration: 1 μM, replicates: in singlicate, n = 1
VEGFR2 = system: T1, VEGFR2; details: concentration: 1 μM, replicates: in singlicate, n = 1
T1 construct: gene KDR

VPS34 = system: T2, VPS34; details: concentration: 1 μM, replicates: in singlicate, n = 1
T2 construct: gene PIK3C3

VRK2 = details: concentration: 1 μM, replicates: in singlicate; n = 1
WEE1 = details: concentration: 1 μM, replicates: in singlicate; n = 1
WEE2 = details: concentration: 1 μM, replicates: in singlicate, n = 1
WNK1 = details: concentration: 1 μM, replicates: in singlicate, n = 1
WNK2 = details: concentration: 1 μM, replicates: in singlicate; n = 1
WNK3 = details: concentration: 1 μM, replicates: in singlicate, n = 1
WNK4 = details: concentration: 1 μM, replicates: in singlicate, n = 1
YANK1 = system: T3, YANK1; details: concentration: 1 μM, replicates: in singlicate, n = 1
T3 construct: gene STK32A

YANK2 = system: T4, YANK2; details: concentration: 1 μM, replicates: in singlicate, n = 1
T4 construct: gene STK32B
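Further: KINOMEscan kinase panel screen.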

Structure (SMILES): COc1cc2c(cc1OC[C@@H](O)CO)ncc1c3ccc(C#N)cc3[nH]c21
- %Inh (TSSK3): 0%
- %Inh (TTK): 0%
- %Inh (TXK): 0%
- %Inh [1]: 0%
- %Inh [2]: 22%
- %Inh (TYRO3): 0%
- %Inh (ULK1): 71%
- %Inh (ULK2): 99.2%
- %Inh (ULK3): 50%
- %Inh (VEGFR2): 19%
- %Inh (VPS34): 0%
- %Inh (VRK2): 9%
- %Inh (WEE1): 0%
- %Inh (WEE2): 0%
- %Inh (WNK1): 1%
- %Inh (WNK2): 0%
- %Inh (WNK3): 2%
- %Inh (WNK4): 0%
- %Inh (YANK1): 19%
- %Inh (YANK2): 0%

Structure (SMILES): Cl.Cl.Cl.Fc1ccc(-c2ncn(C3CCNCC3)c2-c2ccnc(Nc3ccccc3)n2)cc1 [SB-238039]
- %Inh (TSSK3; 1 µM): 19% and 5%
- %Inh (TTK; 1 µM): 15% and 3%
- %Inh (TXK; 1 µM): 3% and 0%
- %Inh ([1]; 1 µM): 35% and 0%
- %Inh ([2]; 1 µM): 18% and 0%
- %Inh (TYRO3; 1 µM): 0% and 12%
- %Inh (ULK1; 1 µM): 28% and 6%
- %Inh (ULK2; 1 µM): 21% and 29%
- %Inh (ULK3; 1 µM): 24% and 26%
- %Inh (VEGFR2; 1 µM): 0% and 9%
- %Inh (VPS34; 1 µM): 44% and 8%
- %Inh (VRK2): 100%
- %Inh (WEE1): 0%
- %Inh (WEE2; 1 µM): 0% and 24%
- %Inh (WNK1; 1 µM): 30% and 0%
- %Inh (WNK2): 0%
- %Inh (WNK3; 1 µM): 26% and 0%
- %Inh (WNK4; 1 µM): 30% and 0%
- %Inh (YANK1; 1 µM): 95.6% and 93.7%
- %Inh (YANK2; 1 µM): 94.1% and 88%

Structure (SMILES): CC(C)(C)n1cnc2c(N)ncnc21 [SKF-97359]
- %Inh (TSSK3): 45%
- %Inh (TTK): 0%
- %Inh (TXK): 0%
- %Inh [1]: 21%
- %Inh [2]: 1%
- %Inh (TYRO3): 0%
- %Inh (ULK1): 0%
- %Inh (ULK2): 0%
- %Inh (ULK3): 0%
- %Inh (VEGFR2): 0%
- %Inh (VPS34): 15%
- %Inh (VRK2): 100%
- %Inh (WEE1): 0%
- %Inh (WEE2): 12%
- %Inh (WNK1): 0%
- %Inh (WNK2): 25%
- %Inh (WNK3): 40%
- %Inh (WNK4): 0%
- %Inh (YANK1): 0%
- %Inh (YANK2): 0%

Structure (SMILES): Cn1ccc2ncnc(Oc3ccc(NC(=O)Nc4ccncc4)c(Cl)c3)c21
- %Inh (TSSK3): 0%
- %Inh (TTK): 0%
- %Inh (TXK): 0%
- %Inh [1]: 3%
- %Inh [2]: 5%
- %Inh (TYRO3): 0%
- %Inh (ULK1): 0%
- %Inh (ULK2): 10%
- %Inh (ULK3): 0%
- %Inh (VEGFR2): 1%
- %Inh (VPS34): 0%
- %Inh (VRK2): 0%
- %Inh (WEE1): 0%
- %Inh (WEE2): 0%
- %Inh (WNK1): 0%
- %Inh (WNK2): 0%
- %Inh (WNK3): 0%
- %Inh (WNK4): 0%
- %Inh (YANK1): 0%
- %Inh (YANK2): 5%

Structure (SMILES): Fc1ccc(-c2ncn(CCCN3CCOCC3)c2-c2ccccn2)cc1 [SB-211742]
- %Inh (TSSK3): 0%
- %Inh (TTK): 0%
- %Inh (TXK): 5%
- %Inh [1]: 0%
- %Inh [2]: 0%
- %Inh (TYRO3): 8%
- %Inh (ULK1): 0%
- %Inh (ULK2): 0%
- %Inh (ULK3): 0%
- %Inh (VEGFR2): 0%
- %Inh (VPS34): 20%
- %Inh (VRK2): 0%
- %Inh (WEE1): 21%
- %Inh (WEE2): 11%
- %Inh (WNK1): 0%
- %Inh (WNK2): 0%
- %Inh (WNK3): 5%
- %Inh (WNK4): 0%
- %Inh (YANK1): 0%
- %Inh (YANK2): 0%

Structure (SMILES): CN1c2ccc(NCc3ccc(F)cc3)cc2-c2c(cnn2C)S1(=O)=O
- %Inh (TSSK3): 0%
- %Inh (TTK): 0%
- %Inh (TXK): 0%
- %Inh [1]: 0%
- %Inh [2]: 12%
- %Inh (TYRO3): 16%
- %Inh (ULK1): 0%
- %Inh (ULK2): 0%
- %Inh (ULK3): 0%
- %Inh (VEGFR2): 4%
- %Inh (VPS34): 0%
- %Inh (VRK2): 0%
- %Inh (WEE1): 0%
- %Inh (WEE2): 0%
- %Inh (WNK1): 42%
- %Inh (WNK2): 5%
- %Inh (WNK3): 8%
- %Inh (WNK4): 0%
- %Inh (YANK1): 0%
- %Inh (YANK2): 3%

Structure (SMILES): N#Cc1ccc(-c2cc(-c3c[nH]nc3-c3ccccn3)ccn2)cc1 [GW693028]
- %Inh (TSSK3): 8%
- %Inh (TTK): 3%
- %Inh (TXK): 6%
- %Inh [1]: 1%
- %Inh [2]: 28%
- %Inh (TYRO3): 24%
- %Inh (ULK1): 6%
- %Inh (ULK2): 0%
- %Inh (ULK3): 6%
- %Inh (VEGFR2): 0%
- %Inh (VPS34): 0%
- %Inh (VRK2): 13%
- %Inh (WEE1): 2%
- %Inh (WEE2): 0%
- %Inh (WNK1): 7%
- %Inh (WNK2): 15%
- %Inh (WNK3): 30%
- %Inh (WNK4): 30%
- %Inh (YANK1): 15%
- %Inh (YANK2): 7%

Structure (SMILES): COc1cc2c(cc1OCCN1CCN(C)CC1)ncc1c3ccc(C#N)cc3[nH]c21
- %Inh (TSSK3): 9%
- %Inh (TTK): 7%
- %Inh (TXK): 0%
- %Inh [1]: 0%
- %Inh [2]: 35%
- %Inh (TYRO3): 0%
- %Inh (ULK1): 92.4%
- %Inh (ULK2): 99.9%
- %Inh (ULK3): 66%
- %Inh (VEGFR2): 23%
- %Inh (VPS34): 0%
- %Inh (VRK2): 0%
- %Inh (WEE1): 24%
- %Inh (WEE2): 3%
- %Inh (WNK1): 0%
- %Inh (WNK2): 0%
- %Inh (WNK3): 0%
- %Inh (WNK4): 0%
- %Inh (YANK1): 0%
- %Inh (YANK2): 0%

Structure (SMILES): COc1ccc(CNC(=O)NC2CCN(c3ccnc(Nc4ccc(OC)cc4)n3)C2)cc1 (centres unmarked) [GSK1379727]
- %Inh (TSSK3): 5%
- %Inh (TTK): 18%
- %Inh (TXK): 0%
- %Inh [1]: 37%
- %Inh [2]: 46%
- %Inh (TYRO3): 0%
- %Inh (ULK1): 0%
- %Inh (ULK2): 0%
- %Inh (ULK3): 9%
- %Inh (VEGFR2): 0%
- %Inh (VPS34): 0%
- %Inh (VRK2): 32%
- %Inh (WEE1): 9%
- %Inh (WEE2): 7%
- %Inh (WNK1): 4%
- %Inh (WNK2): 0%
- %Inh (WNK3): 44%
- %Inh (WNK4): 63%
- %Inh (YANK1): 0%
- %Inh (YANK2): 0%

Structure (SMILES): O=C(c1ccc(-c2cc(-c3c[nH]nc3-c3ccccn3)ccn2)cc1)N1CCOCC1 [GW812171]
- %Inh (TSSK3): 0%
- %Inh (TTK): 0%
- %Inh (TXK): 11%
- %Inh [1]: 0%
- %Inh [2]: 21%
- %Inh (TYRO3): 0%
- %Inh (ULK1): 14%
- %Inh (ULK2): 38%
- %Inh (ULK3): 3%
- %Inh (VEGFR2): 0%
- %Inh (VPS34): 9%
- %Inh (VRK2): 23%
- %Inh (WEE1): 0%
- %Inh (WEE2): 0%
- %Inh (WNK1): 2%
- %Inh (WNK2): 9%
- %Inh (WNK3): 4%
- %Inh (WNK4): 0%
- %Inh (YANK1): 0%
- %Inh (YANK2): 63%
